Assay outcomes: PubChem BioAssay, Broad Institute
A selection follows.
aSyn UTR act – Activators via SNCA 5'UTR binding, MLPCN | alpha-synuclein 5'UTR reporter, activators screen | activity score, % (tested at 7.5 µM), hits read low | hit rate 7.1% among 300,000; in the data active means activity score below about -60%
* = called active by the depositor.

SMILES | aSyn UTR act
Oc1ccc(CN2CCc3ccccc3C2)c2cccnc12 | 103
O=C(c1ccc(F)cc1)c1cnc(Nc2ccccc2)s1 | -161*
Cc1ccc(-c2csc(NC(=O)CSc3nc4ccccc4o3)n2)cc1 | -94*
O=C(CNCc1ccccc1Cl)Nc1ccc2c(c1)OCCO2 | -117*
Cc1ccnc(N(C(=O)Nc2ccccc2)C2=NCC(C)(C)S2)c1 | -165*
CCOc1ccc(NC(=O)NCc2cccn2C)cc1 | -87*
O=C(NCCC1CCCCN1S(=O)(=O)c1ccc(Cl)cc1)C(=O)NCc1ccncc1 (configuration not stated) | 62
COc1nc(NC2CCCCC2)nc(NC(C)(C)C)n1 | -70*
Cc1ccc(C(=O)Nc2ccccc2C(N)=O)o1 | -78*
CCOc1ccc(NC(=O)c2ccc(F)cc2F)cc1 | -103*
COc1ccc(-c2nsc3c(N4CCN(C(=O)c5ccco5)CC4)ncnc23)cc1 | -64*
O=C(N/N=C/c1ccc2c(c1)OCO2)c1cccc2ccccc12 | -109*
O=c1nc(Nc2ccc(OCc3ccccc3)cc2)sc2ncccc12 | -96*
CCOC(=O)COn1c(-c2cccc(Cl)c2)nc2ccc([N+](=O)[O-])cc21 | -192*
Cc1nn(Cc2c(F)c(F)c(F)c(F)c2F)c(C)c1NC(=O)c1ccc(COc2cc(Cl)ccc2Cl)cc1 | -133*
Cc1cc(-c2nc3ncccc3o2)ccc1NC(=O)CC(C)C | -75*
Cc1ccc(-n2nnc(-c3cc4ccccc4n3C)n2)cc1 | -88*
CCOC(=O)c1cc2c(nc1NC(=S)NCc1ccccc1)CCCC2 | -107*
N/C(=N\OC(=O)COc1ccccc1)c1ccncc1 | -82*
CCC(=O)NCCc1nc2cc(NC(=O)c3cccc([N+](=O)[O-])c3)ccc2n1C | -70*
CN(C)c1ccc(C(O)Cc2nc3ccccc3n2C)cc1 (configuration not stated) | -97*
Clc1cccc(Cl)c1/C=C/c1nc2ccccc2[nH]1 | -149*
Cc1ccc(NCC(=O)c2ccc(C)cc2)cc1 | -125*
Cc1oc2ccc(O)cc2c1C(=O)c1ccc(Br)cc1 | -62*
COc1ccccc1-c1cc2ccccc2[nH]1 | -207*
SMILES | aSyn UTR act
CC(C)N1CCc2c(sc(NC(=O)c3ccc(S(=O)(=O)N4CCc5ccccc54)cc3)c2C(N)=O)C1 | -103*
COc1cccc(C(=O)O/N=C(\N)c2ccc(C)cc2)c1 | -211*
O=C(Nc1ccccc1)OCCCc1ccccc1 | -119*
Cc1ccn2c(NC3CCCC3)c(-c3cccs3)nc2c1 | -116*
Brc1ccc(-c2csc(N3CCC(c4ccccc4)C3)n2)cc1 (configuration not stated) | -86*
COc1ccc(C2=Nn3c(nnc3-c3ccccc3OC)SC2)cc1OC | 107
CC(C)(C)c1ccc(C(=O)NCCN2CCOCC2)cc1 | -190*
O=C(C1CC(c2ccccc2O)=NO1)N1CCCCC1 (configuration not stated) | -112*
COc1ccc(-c2csc(NC(=O)c3cccc(S(=O)(=O)N4CCN(C)CC4)c3)n2)cc1 | -71*
CCc1nnc(NC(=O)c2ccc(N(C)S(=O)(=O)c3ccccc3)cc2)s1 | -129*
CC(C)C(=O)Nc1cccc(C(=O)Nc2nnc(C(C)C)s2)c1 | -120*
Cc1c(/C(O)=C2\C(=O)C(=O)N(CCN(C)C)C2c2cccs2)cnn1-c1ccccc1 (configuration not stated) | -88*
O=C(Nc1ccccc1)C1=C[C@@H](c2ccc(C(F)(F)F)cc2)C[C@@H](OCCCCO)O1 | -95*
O=C(COC(=O)c1ccccc1Nc1ccc(SC(F)F)cc1)NCc1ccco1 | -91*
O=C(O)/C=C\C(=O)Nc1ccccc1C#Cc1ccc(Br)cc1 | -290*
COc1ccc(-c2nc(-c3ccc(O)cc3O)cs2)cc1OC | -94*
COc1ccc(C(=O)/C=C2\NCCc3cc(OC)c(OC)cc32)cc1OC | 64
Brc1ccc(-c2nnc(-c3ccccc3)c(N3CCSCC3)n2)cc1 | -85*
O=c1c2ccccc2nnn1COc1cccc(Cl)c1 | -107*
COc1ccccc1NC(=O)C(=O)/C=C(\O)c1ccccc1 | -131*
CCn1c(SCC(=O)c2cc(C)n(CC3CCCO3)c2C)nc2ccccc21 (configuration not stated) | -119*
Cc1ncsc1C(=O)Nc1nc2c(s1)CCCC2 | -159*
CCCCCc1nnc(NC(=O)C2CCCO2)s1 (configuration not stated) | -90*
c1ccc(-c2noc(-c3ccc4c(c3)OCO4)n2)nc1 | 91
COc1ccc(/C=N/Nc2ncccc2[N+](=O)[O-])c(OC)c1 | -122*
SMILES | aSyn UTR act
Cc1cc(NC(=O)c2noc3c2CCCC3)no1 | -107*
CC(=O)NC12CC3CC(C1)CC(C(=O)OCC(=O)c1ccc4c(c1)OCCO4)(C3)C2 | -134*
C=CCc1cccc(C=Nc2cccn3cc(-c4ccccc4)nc23)c1O | -89*
Cc1ccc(NC(=O)CC2COc3ccccc3O2)cc1 (configuration not stated) | -89*
CCOC(=O)C(C)On1c(-c2ccc(Cl)cc2)nc2ccc([N+](=O)[O-])cc21 (configuration not stated) | -176*
CC(C)N1CC(O)=C(c2nc3ccccc3c(=O)[nH]2)C1=N | -75*
CC(C)(C)C(=O)OCc1nc(-c2ccc3c(c2)OCCO3)cs1 | -141*
O=C(Nc1nccs1)c1ccc(Br)o1 | -102*
Oc1ccc(-c2nccc(-c3ccc(F)cc3)n2)cc1 | -144*
O=c1c2[nH]c3cccc(Cl)c3c2ncn1CC1CCCO1 (configuration not stated) | -80*
